Experimental data reported in PubChem BioAssay (NCATS).
Where “and” joins values, the source holds several entries; their conditions need not be identical. Identical values can stand only once. Results filed as inconclusive are left out. Some structures have more than one record in an assay (separate samples or runs), and their calls can disagree. Calls of active or inactive are those of the source. The call rests on the fitted dose curve; in most records, active means well fitted inhibition curve with a large enough effect; inconclusive means small, poorly fitted or top-dose-only effect; inactive means flat fitted curve, though single readings scatter.

Key:
[1] = system: CRL-7250; experiment: Cytotoxic Profiling of Annotated Libraries Using Quantitative High-Throughput Screening (AID 1296008); details: Five cell lines viability, CellTiter-Glo ATP luminescence, 48-72 h; max response: hits give low values
Summary of the method: (§1)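 Cells exposed to compounds for 48 or 72 hr at 37 degrees Celsius. Viability read as ATP-coupled luminescence with CellTiter-Glo after 10 min at room temperature.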

[2] = system: HEK293; experiment: as above; details: Five cell lines viability, CellTiter-Glo ATP luminescence, 48-72 h; max response: hits give low values
Summary of the method: as §1

[3] = system: HaCat; experiment: as above; details: Five cell lines viability, CellTiter-Glo ATP luminescence, 48-72 h; max response: hits give low values
Summary of the method: as §1

[4] = system: KB-3-1; experiment: as above; details: Five cell lines viability, CellTiter-Glo ATP luminescence, 48-72 h; max response: hits give low values
Summary of the method: as §1

[5] = system: NIH3T3; experiment: as above; details: Five cell lines viability, CellTiter-Glo ATP luminescence, 48-72 h; max response: hits give low values
Summary of the method: as §1

[6] = system: MCC-26; experiment: qHTS assay to identify novel small-molecules to repurpose for Merkel cell carcinoma treatment (AID 1296009); details: MCC and control cell lines, CellTiter-Glo viability, 72 h; series mostly up to 46 µM
Summary of the method: (§2)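 Cells were treated for 72 hr at 37 degree celsius with compounds in 8- or 11-point dose response. Viability was read by CellTiter-Glo luminescence, normalized to no-cell (cytotoxicity) and DMSO controls.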

[7] = system: MKL-2; experiment: as above; details: MCC and control cell lines, CellTiter-Glo viability, 72 h; series mostly up to 46 µM
Summary of the method: as §2

[8] = system: HACAT; experiment: as above; details: MCC and control cell lines, CellTiter-Glo viability, 72 h; at 44.8 µM (top of the series) unless noted
Summary of the method: as §2

[9] = system: MCC-13; experiment: as above; details: MCC and control cell lines, CellTiter-Glo viability, 72 h; series mostly up to 46 µM
Summary of the method: as §2

[10] = system: MKL-1; experiment: as above; details: MCC and control cell lines, CellTiter-Glo viability, 72 h; series mostly up to 46 µM
Summary of the method: as §2

[11] = system: HEK293T; experiment: as above; details: MCC and control cell lines, CellTiter-Glo viability, 72 h; at 44.8 µM (top of the series)
Summary of the method: as §2
Further: nearly all actives have a fitted effect of over 60% in size.
On the % scale 0 is the no-effect control and ±100 the full control effect; potency means the concentration at half of the fitted maximal effect.

COc1cc(N2CCC(N3CCN(C)CC3)CC2)ccc1Nc1ncc(Cl)c(Nc2ccccc2S(=O)(=O)C(C)C)n1
active: Potency [1] 1.46 µM | Potency [2] 1.16 µM | Potency [3] 3.66 µM | Potency [4] 0.92 µM | Potency [5] 1.64 µM | Potency [6] 5.9 µM
inactive: Potency [7]

Cn1c(N2CCCCS2(=O)=O)nc(C(=O)NCc2ccc(F)cc2)c(O)c1=O
inactive: max response [1] -1.04% and -2.16% | max response [2] -2.82% and 1.1% | outcome [3] | max response [4] 0.163% and -14.6% | outcome [8] | Potency [9] | Potency [6] | Potency [10] | Potency [7]

NC(CO)(CO)CCc1ccc(Sc2cccc(OCc3ccccc3)c2)cc1Cl
inactive: max response [1] -10.2% | Potency [9] | Potency [6]
active: Potency [2] 10.5 µM | Potency [3] 26.4 µM | Potency [5] 16.6 µM | Potency [10] 13.2 µM | Potency [7] 23.5 µM

Nc1ncnc2ccccc12
inactive: outcome [1] | outcome [2] | max response [3] -14.1% | outcome [4] | outcome [11] | Potency [9] | Potency [6] | Potency [10] | Potency [7]

O=C(NCc1ccccc1)c1csc(Nc2ccncn2)n1
inactive: outcome [3] | max response [4] 3.38% and -16.6% | outcome [8]
active: Potency [1] 11.8 µM | Potency [2] 5.26 µM | Potency [10] 8.33 µM

CO[C@@H](C(=O)N1Cc2[nH]nc(NC(=O)c3ccc(N4CCN(C)CC4)cc3)c2C1)c1ccccc1
active: Potency [1] 5.26 µM | Potency [2] 4.18 µM | Potency [3] 2.35 µM | Potency [4] 11.8 µM
inactive: Potency [7]

O=C(O)c1ccc(-c2c[nH]c3ncc(-c4ccccc4)cc23)cc1C1CCCC1
inactive: max response [1] -5.06% | outcome [2] | outcome [3] | outcome [4] | outcome [8] | outcome [11] | Potency [9] | Potency [6] | Potency [10]
